A short description of experiment [1]: qHTS Assay for Identification of Small Molecule Agonists for NFkB Signaling Pathway. (AID 624478).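 Note: compounds tested together with TNF alpha at its EC50 of 10 pM; 0% is about no effect.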 The method, boiled down:
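ME-180 cervical carcinoma, stable NFkB-RE beta-lactamase reporter; 1000 cells/well, overnight attachment; cpd + TNF alpha 10 pM final, 5 h 37 C; LiveBLAzer 2 h RT; FRET 460/530 nm, ex 405 nm.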
(In general: qHTS replaces the single test concentration by a dilution series.)

Experiment [2] is described as follows: qHTS Assay for Identification of Small Molecule Antagonists for NFkB Signaling Pathway. (AID 624479; calls by dose curve;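 note: pathway stimulated with TNF alpha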; note: potency is the fitted concentration of half-maximal effect).
The nature of experiment [3]: Cell Proliferation Assay against the TMD8 Cell Line (AID 651645).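 Note: cells exposed to compound for 48 h before reading.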 As to conditions: TMD8 DLBCL cell line proliferation/viability; at 46.1 µM (top of the series) unless noted. The gist of the method:
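500 TMD8 cells/well, RPMI + Glutamax, no phenol red, 5% FBS; cpd added immediately; 48 h, 37C, 5% CO2; CellTiter-Glo, luminescence. Controls: DMSO = 100%, bortezomib 9.2 uM final = 0%.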

Experiment [4] is described as follows: Cell Proliferation Assay against the HBL1 Cell Line (AID 651646).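 Note: cells exposed to compound for 48 h before reading.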 The following applies: HBL1 DLBCL cells; at 46.1 µM (top of the series) unless noted. The gist of the method:
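HBL1 ABC DLBCL cells, 500/well in RPMI with 5% FBS, treated for 48 h at 37C. Viability read by CellTiter-Glo luminescence, normalized to DMSO as 100% and 9.2 uM bortezomib as 0%.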

Experiment [5] can be described thus: Cell Proliferation Assay against the TMD8 Cell Line (Caspase readout at 16 hrs) (AID 651712). Note: potency is the fitted concentration of half-maximal effect. The method, boiled down:
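TMD8 cells in RPMI with 5% FBS were treated with compound for 16 h at 37 C, then caspase 3/7 activation was read by Caspase-Glo luminescence. Percent activity was scaled to DMSO (0%) and 9.2 uM bortezomib final (100%).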

Experiment [6] can be described thus: Cell Proliferation Assay against the TMD8 Cell Line (Caspase readout at 8 hrs) (AID 651713). Note: potency is the fitted concentration of half-maximal effect. The method, boiled down:
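Seed log-phase TMD8 cells, add compound by pin tool, incubate 8 h at 37C under 5% CO2, equilibrate to room temperature, add Caspase-Glo, wait 15 min, read luminescence; percent activity uses DMSO and 9.2 uM bortezomib controls.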

Experiment [7] is described as follows: Cytotoxicity counterscreen for NFkB agonists and antagonists (AID 624476).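 Note: cells exposed to compound for 48 hours.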 Note: potency is the fitted concentration of half-maximal effect. In general terms: A counterscreen serves to expose hits that act by an unwanted route or on another target.
Experiment [8] can be described thus: qHTS assay for small molecule agonists of the antioxidant response element (ARE) signaling pathway (AID 651741; active = well fitted activation curve with a large enough effect in the signal ratio; the % refers to the signal ratio; note: potency is the fitted concentration of half-maximal effect; for activation: % of control where 0% means no effect). The gist of the method: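 CellSensor ARE-bla HepG2 cells (2,000/well) carrying ARE-driven beta-lactamase, exposed 16 h at 37 C. LiveBLAzer B/G FRET substrate added for 2 h at room temperature; fluorescence intensity read.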
A short description of experiment [9]: qHTS assay for small molecule activators of the p53 signaling pathway (AID 651743; active = well fitted activation curve with a large enough effect in the signal ratio, not every such curve was filed as active; the % refers to the signal ratio; note: % of control where 0% means no effect). As to conditions: HCT-116 p53RE-bla, beta-lactamase FRET ratio, 16 h; stronger effect = higher value. The gist of the method:
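p53RE-bla HCT-116 cells carrying a beta-lactamase reporter under p53 response elements were exposed to compounds for 16 hours at 37 C. Reporter activity read as fluorescence after 2 hours at room temperature with LiveBLAzer B/G FRET substrate.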

The nature of experiment [10]: qHTS assay for small molecule activators of the nuclear factor-kappa B (NF-kB) signaling pathway (AID 651749; active = well fitted activation curve with a large enough effect in the signal ratio; the % refers to the signal ratio; note: % of control where 0% means no effect). As to conditions: NF-kB-bla ME-180 cells, beta-lactamase FRET ratio, 16 h; stronger effect = higher value. The gist of the method:
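NF-kB-bla ME-180 cells carrying a beta-lactamase reporter under an NF-kB response element, 2,000 cells/well, exposed to compound for 16 hr at 37C; FRET-based beta-lactamase fluorescence read-out of pathway activation.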

A short description of experiment [11]: qHTS assay for small molecule disruptors of the mitochondrial membrane potential - 1 hr assay (AID 651754; calls by dose curve; note: potency is the fitted concentration of half-maximal effect; nearly all actives have a fitted effect of over 35% in size). The method, boiled down: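 HepG2, 2,000 cells/well, overnight attachment; cpd or DMSO 1 hr, 37C/5% CO2; Mito-MPS dye 30 min, 37C; fluorescence monomer (490/535) and aggregate (540/590).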
Experiment [12] is described as follows: qHTS assay for small molecule disruptors of the mitochondrial membrane potential - 5 hr assay (AID 651755; calls by dose curve; note: potency is the fitted concentration of half-maximal effect; nearly all actives have a fitted effect of over 40% in size). The method, boiled down: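 HepG2 cells (2,000/well), attached overnight, exposed to compound 5 hr at 37C, then Mito-MPS dye 30 min. Fluorescence read for monomers (490/535 nm) and aggregates (540/590 nm).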
The target of experiment [13] is Tumor necrosis factor (Homo sapiens) (UniProt P01375). The experiment is described as follows: qHTS assay to identify small molecules that stimulate Tumor Necrosis Factor-alpha (TNF-alpha) secretion (AID 651757; active = well fitted curve in the direction sought with a large enough effect in the signal ratio; the % refers to the signal ratio; note: 0% is about no effect). The gist of the method: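 Read-out is HTRF, a TR-FRET sandwich of cryptate- and XL665-labeled anti-TNF-alpha antibodies detecting cytokine secreted by THP-1 cells. Cells had been incubated with test compounds at 37 C for 17 hrs beforehand.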
Tumor necrosis factor (Homo sapiens), sequence (P01375 whole entry, looked up): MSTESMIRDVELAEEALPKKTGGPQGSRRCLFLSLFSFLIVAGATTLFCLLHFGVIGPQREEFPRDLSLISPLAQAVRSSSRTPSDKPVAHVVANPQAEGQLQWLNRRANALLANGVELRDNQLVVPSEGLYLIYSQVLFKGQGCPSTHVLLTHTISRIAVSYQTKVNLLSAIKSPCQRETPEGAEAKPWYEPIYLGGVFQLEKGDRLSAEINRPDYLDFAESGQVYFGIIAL

Here are results for 25 compounds from PubChem BioAssay (NCATS).

SMILES strings stand for the structures. Several values for one entry are separate records, joined by “and”; a condition that tells them apart may be missing. Equal entries are not always repeated. Results filed as inconclusive are left out. Activity calls are given as the source filed them. Unless noted, calls come from the whole dose curve; as a rule, active = well fitted curve in the direction sought with a large enough effect; inconclusive = small, poorly fitted or top-dose-only effect, or another doubt; inactive = no such curve, though single readings can be large; an effect the other way counts as inactive or inconclusive.

`COc1ccc(C2CC(c3ccccc3)=NN2c2ccc(S(N)(=O)=O)cc2)cc1` (centres undefined): in experiment [1], the result was inactive. Also, the Potency entry in experiment [2] was “inactive”. Further, the viability (% of control) in [3] amounted to 13.6%. The viability, percent of control in experiment [4] worked out at 5.45%.
For the compound `Cc1ccc(F)c(NC(=O)Nc2ccc(-c3cccc4[nH]nc(N)c34)cc2)c1`, in experiment [1], the result was inactive. Besides, the Potency in experiment [2] was 1.49 µM (active). Moreover, in experiment [3], the viability (% of control) came out at 4.9%. The viability, percent of control in experiment [4] was found to be 8.04%. In addition, the Potency entry in experiment [5] and in experiment [6] was “inactive” throughout.
Turning to `CS(=O)c1ccc(-c2nc(-c3ccc(F)cc3)c(-c3ccncc3)[nH]2)cc1` (centres undefined), the Potency result in experiment [7], in [2], in experiment [5] and in experiment [6] was “inactive” in each case. For the same compound, the result in experiment [1] was inactive.
With `O=c1cc(N2CCOCC2)oc2c(-c3cccc4c3sc3ccccc34)cccc12`, the Potency in experiment [7] is 18.7 µM (active); in experiment [2], 13.3 µM (active); in experiment [6] it was 20.9 µM (active). In experiment [1], the compound was classed as inactive. Further, the viability (% of control) in [3] is 2.51%. In addition, the viability, percent of control in [4] was determined as 2.43%.
Turning to `O=C(O)CCC1CCC(c2cc(F)ccc2F)(S(=O)(=O)c2ccc(Cl)cc2)CC1` (centres undefined), the Potency entry in experiment [7], in [2], in experiment [5] and in experiment [6] was “inactive” throughout. In [1], the compound was called inactive. Besides, in experiment [3], the viability (% of control) is 98.2%. For the same compound, the viability, percent of control in experiment [4] is 95.2%.
`N#Cc1ccc(NC(=O)Nc2ccccc2Br)c2n[nH]nc12`: the Potency result in experiment [7], in experiment [2], in experiment [5] and in experiment [6] was “inactive” throughout. Besides, the viability (% of control) in experiment [3] came out at 12.8%. Also, the viability, percent of control in [4] turned out to be 69.7%.
Regarding `COc1cc(Nc2ncc(F)c(Nc3ccc4c(n3)NC(=O)C(C)(C)O4)n2)cc(OC)c1OC`, the Potency in experiment [7] is 13.2 µM (active). The result in [1] was inactive. For the same compound, the viability (% of control) in [3] was 17.5%. The viability, percent of control in [4] worked out at 56.6%. Besides, the Potency entry in experiment [5] and in experiment [6] was “inactive” throughout.
Turning to `O=c1c(O)c(-c2ccc(O)cc2)oc2cc(O)cc(O)c12`, the results for the Potency in experiment [8], in experiment [11] and in [12] were 21.7 µM (active), 5.31 µM (active) and 8.41 µM (active), respectively. Moreover, the activation in experiment [9] is 2.31% (inactive) and 6.56% (inactive); in [10], -2.22% (inactive) and -4.27% (inactive).
On to `Clc1ccc(-c2nc3sccn3c2C=NOCc2ccc(Cl)c(Cl)c2)cc1`, for which the compound was called inactive in [1]. In addition, the Potency entry in experiment [2], in experiment [5] and in [6] was “inactive” in each case. The viability (% of control) in experiment [3] is 74.9%. The viability, percent of control in experiment [4] came out at 4.32%.
For the compound `O=C(Nc1cc(Cl)cc2c1[nH]c1cnccc12)c1cccnc1`, the Potency result in experiment [7] and in [6] was “inactive” in each case. Moreover, the result in [1] was inactive. The Potency in experiment [2] was 18.8 µM (active). In [3], the viability (% of control) amounted to 1.73%. In addition, the viability, percent of control in experiment [4] came out at 32.9%.
With `COc1cc2nc(-c3ccc(N4CCN(C)CC4)cc3)nc(NCCN3CCOCC3)c2cc1OC`, the Potency result in experiment [2] was “inactive”. In experiment [3], the viability (% of control) came to 1.8%. In addition, the viability, percent of control in experiment [4] came to 5.66%. For the same compound, in [6], the Potency is 29.6 µM (active).
With `CO[C@H]1C=CC=C(C)C(=O)NC2=CC(=O)C(NCCN(C)C)=C(C[C@@H](C)C[C@H](OC)[C@@H](O)[C@@H](C)C=C(C)[C@@H]1OC(N)=O)C2=O`, the compound was called inactive in experiment [1]. Besides, the viability (% of control) in experiment [3] amounted to 3.74%. Besides, the viability, percent of control in experiment [4] is 4.29%.
Regarding `CCOc1ccc(Nc2nc(-c3c(C)nc4ccccn34)cs2)cc1`, the result in experiment [1] was inactive. Moreover, the viability (% of control) in experiment [3] came to 5.58%. For the same compound, the viability, percent of control in experiment [4] is 14.7%. The Potency in experiment [5] is 0.105 µM (active).
Take `O=C(N[C@@H](c1ccccc1)[C@@H]1CCCCN1)c1cccc(C(F)(F)F)c1Cl`: the Potency result in experiment [7], in experiment [2] and in experiment [6] was “inactive” throughout. Moreover, the outcome in [1] was inactive. Besides, the viability (% of control) in [3] was determined as 74.3%. For the same compound, the viability, percent of control in experiment [4] was 28.1%.
Take `O=c1cc(-c2ccccc2)oc2cc(O)cc(O)c12`: the Potency in experiment [8] was 10.9 µM (active). The activation is 22.8% (inactive) in [9] and -2.47% (inactive) in [10].
Regarding `O=C(O)c1cc(-c2ccccc2)nc2ccccc12`, the activation in experiment [9] is -1.06% (inactive); in [10], -3.75% (inactive).
For `CN1CCN(CCOc2cc(OC3CCOCC3)c3c(Nc4c(Cl)ccc5c4OCO5)ncnc3c2)CC1`, the compound was called inactive in [1]. The viability (% of control) in experiment [3] was 17.4%. Further, the viability, percent of control in experiment [4] was 19.4%.
For the compound `CCOC(CN1C(=O)[C@](CC(=O)Nc2ccc(C)cc2)(NC(=O)Nc2ccc(C)cc2)c2ccccc21)OCC`, the result in experiment [1] was inactive. Moreover, the Potency in experiment [2] is 18.8 µM (active). Besides, the viability (% of control) in experiment [3] was determined as 16.8%. For the same compound, the viability, percent of control in [4] was found to be 4.35%.
On to `O=C(O)Cc1cccc2ccccc12`, for which, in experiment [8], the Potency result is “inactive”. Also, the activation in experiment [9] is -2.96% (inactive) and -4.77% (inactive); in [10], -0.417% (inactive) and -0.959% (inactive). For the same compound, in [13], the compound was called inactive.
As to `O=c1cc(CN2CCOCC2)occ1OCCCCCSc1ccnc2cc(C(F)(F)F)ccc12`, the call in [1] was inactive. Also, in [3], the viability (% of control) was 6.87%. Moreover, in [4], the viability, percent of control is 20.4%.
Consider `CC(C)(C)COc1ccc(-n2cc(C(=O)O)cn2)cc1C#N`, for which the Potency result in [7], in experiment [2], in experiment [5] and in experiment [6] was “inactive” throughout. Besides, the compound was classed as inactive in experiment [1]. The viability (% of control) in experiment [3] turned out to be 88.1%. Moreover, the viability, percent of control in experiment [4] was 90.4%.
As to `CO[C@H]1C[C@@H]2CC[C@@H](C)[C@@](O)(O2)C(=O)C(=O)N2CCCC[C@@H]2C(=O)O[C@H]([C@H](C)C[C@@H]2CC[C@H](OCCO)[C@H](OC)C2)CC(=O)[C@H](C)C=C(C)[C@@H](O)[C@@H](OC)C(=O)[C@H](C)C[C@H](C)C=CC=CC=C1C`, the call in experiment [1] was inactive. In addition, the viability (% of control) in [3] was -0.307%. For the same compound, in experiment [4], the viability, percent of control stood at 9.54%. For the same compound, the Potency entry in experiment [5] was “inactive”.
In the case of `COc1cc2ncnc(-n3nc(-c4ccccn4)nc3N)c2cc1OC`, the outcome in experiment [1] was inactive. Also, the Potency in [2] was 1.88 µM (active); in experiment [5] it was 16.6 µM (active); in [6], 20.9 µM (active). Besides, the viability (% of control) in experiment [3] turned out to be 1.94%. In [4], the viability, percent of control worked out at 17.1%.
Take `CO[C@@H](C(=O)N1Cc2[nH]nc(NC(=O)c3ccc(N4CCN(C)CC4)cc3)c2C1)c1ccccc1`: the Potency result in [7] is “inactive”. Further, in experiment [1], the call was inactive. In experiment [3], the viability (% of control) came out at 3.09%.
In the case of `COc1cc(N2CCC(N3CCN(C)CC3)CC2)ccc1Nc1ncc(Cl)c(Nc2ccccc2S(=O)(=O)C(C)C)n1`, the Potency was 2.09 µM (active) in [7], 11.9 µM (active) in experiment [2] and 23.5 µM (active) in experiment [6]. The call in experiment [1] was inactive. Moreover, in experiment [3], the viability (% of control) worked out at 3.22%. Moreover, the viability, percent of control in experiment [4] stood at 3.91%.
